Hits are enriched below; roughly 5.5% of the tested compounds scored in any of these assays.
MBNL1 CUG block: blocks human MBNL1 binding to CUG repeat RNA; Q9NR56; TR-FRET MBNL1-His/biotin-(CUG)12 binding, 665/545 ratio; Potency, µM (titrated, usually from 57.5 µM), for inactives: at the top dose activity change, negative = inhibition, actives largely listed as inhibitors; hit rate 0.036% among 280,000; AID 2675; active = well fitted inhibition curve with a large enough effect in the signal ratio, with a control signal flat, not every such curve was filed as active; inconclusive = small, poorly fitted or top-dose-only effect, or effect the other way, or a change in a side signal; inactive = no such curve, though single readings can be large or run the other way; the % refers to the signal ratio; note: potency is the fitted concentration of half-maximal effect; % is set by controls: 0 for no effect and ±100 for the full control effect
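Compound titration spanned 92 nM–58 uM against the MBNL1-His/biotin-(CUG)12 complex. After 60 min at room temperature with 5 nM streptavidin-XL665 and 0.055 ng/ul terbium anti-His, ratiometric 665/545 nm emission (Ex 340 nm) normalized to controls.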
CBFb-RUNX1 inh: inhibitors of human CBF-beta and RUNX1 interaction. Q01196+Q13951. AlphaScreen CBFb-His/RUNX1-biotin binding, biochemical. Potency, µM (highest dose often 59.8 µM), for inactives: at the highest dose activity, negative = inhibition, usual class: inhibitors. 230,000 tested, under 10 active. AID 1477; note: % of control where 0% means no effect
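AlphaScreen binding: CBFb-His and RUNX1-biotin (30 nM each) preincubated 20 min, compound added for 15 min, then nickel and streptavidin beads for 90 min, all at room temperature. Disruption of the interaction by any mechanism counts as activity.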
RORgamma inh: ROR gamma (mouse) transcription inhibition; AID 2551; P51450; Drosophila S2 Gal4-RORgamma UAS-luciferase reporter, 20 h; hit rate 5.4% among 310,000; Potency, µM (doses to about 53.6 µM), for the others: at the highest dose activity change, negative = inhibition, actives largely listed as inhibitors; note: potency is the fitted concentration of half-maximal effect; % is set by controls: 0 for no effect and ±100 for the full control effect; nearly all actives have a fitted effect of over 60% in size
Target sequence (P51450 whole entry, looked up, the tested form may be a part): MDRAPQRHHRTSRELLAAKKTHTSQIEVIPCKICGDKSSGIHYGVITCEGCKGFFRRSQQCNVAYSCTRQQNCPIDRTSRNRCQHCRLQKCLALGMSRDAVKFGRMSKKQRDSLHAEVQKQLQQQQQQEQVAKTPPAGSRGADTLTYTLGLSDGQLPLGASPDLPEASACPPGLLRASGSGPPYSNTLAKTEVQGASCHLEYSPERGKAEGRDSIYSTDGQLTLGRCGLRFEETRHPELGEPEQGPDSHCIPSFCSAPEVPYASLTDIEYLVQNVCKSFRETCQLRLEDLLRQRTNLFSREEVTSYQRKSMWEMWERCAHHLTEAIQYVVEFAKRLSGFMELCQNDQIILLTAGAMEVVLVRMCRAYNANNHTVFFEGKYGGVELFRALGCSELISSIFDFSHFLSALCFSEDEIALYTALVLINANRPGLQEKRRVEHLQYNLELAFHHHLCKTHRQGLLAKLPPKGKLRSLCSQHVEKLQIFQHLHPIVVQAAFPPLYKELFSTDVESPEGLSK
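Schneider cells (Drosophila), stable Gal4 DBD–ROR gamma + UAS-luc; 1 hr cmpd preincubation; Cu2+ induction 700 uM final; 20 hr ambient; luminescence.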
Six1-Eya2 inh: inhibitors of human Six1/Eya2 interaction | AID 651725 | activity change, % (test concentration not listed) | Q15475+O00167 | AlphaScreen GST-Six1/His-Eya2 binding, biochemical; active compounds read low | hit rate 0.56% among 360,000; in the data active = activity change below about -65%; inconclusive = mostly about -30% to -63%; note: % is set by controls: 0 for no effect and ±100 for the full control effect
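Six1/Eya2 binding was read as AlphaScreen signal after compounds were pinned into GST-Six1 plus His-tagged Eya2 (5X stock 250/500 nM) in pH 8.0 Tris/NaCl/TCEP buffer, beads added, then incubated 1 h, 37 C, dark.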
Gal4-VP16 FLuc: inhibits Gal4-VP16 luciferase reporter, ROR gamma counter-screen; hit rate 3.5% among 310,000; Potency, µM (series often up to 53.6 µM), for the others: at the highest dose activity, negative = inhibition, hits mostly inhibitors; Drosophila S2 Gal4-VP16 UAS-luciferase, luminescence, 20 h;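 note: Gal4-VP16 expression switched on by copper sulfate through the metallothionein promoter; potency is the fitted concentration of half-maximal effect; % is set by controls: 0 for no effect and ±100 for the full control effect; nearly all actives have a fitted effect of over 50% in size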
CtBP-E1A inh: blocks the CtBP interaction with E1A. AlphaScreen GST-E1A/His-CtBP binding, 1536-well; active compounds read low. activity change, % (concentration not given with the values). hit rate 0.49% among 340,000; in the data active = activity change below about -65%; inconclusive = mostly about -30% to -63%; note: % is set by controls: 0 for no effect and ±100 for the full control effect
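In 5 uL wells, 23 nL compound meets equimolar GST-E1A and His-CtBP (5X stock 125 nM each) for 2 h, 37 °C. Beads (5X, 50 ug/mL) then 1 h, 37 °C, dark.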
* hit, by the source's call; ? = inconclusive; nt = no result given; [ ] = remark or other dose. Unless noted, calls come from the whole dose curve; as a rule, active = well fitted curve in the direction sought with a large enough effect; inconclusive = small, poorly fitted or top-dose-only effect, or another doubt; inactive = no such curve, though single readings can be large; an effect the other way counts as inactive or inconclusive.

SMILES	MBNL1 CUG block	CBFb-RUNX1 inh	RORgamma inh	Six1-Eya2 inh	Gal4-VP16 FLuc	CtBP-E1A inh
CCOc1cccc(CNc2ccc(O)cc2)c1OCc1ccccc1Cl	?	-8%	-1%	-24	-4%	?
CC(=O)c1ccc(S(=O)(=O)N2CCC(C(=O)Nc3ncc(C)s3)CC2)cc1	nt	nt	nt	1	nt	5
O=C(/C=C/c1ccccc1)NC(=S)Nc1ccccc1	-1%	nt	?	-7	2µM*	-30
c1ccc(-c2nnc(-c3ccncc3)nc2-c2ccccc2)cc1	?	-6%	-8%	-4	-6%	-4
CC(=O)Nc1ccc(NCc2cccs2)cc1	3%	nt	14%	5	?	-7
OCC[C@@H]1C[C@H](O)[C@@H](O)[C@]2(OCc3cc(C(F)(F)F)ccc32)O1	nt	nt	nt	8	nt	8
C=CCOC(=O)Nc1nc(CCNC(=O)OCc2ccccc2)c(C(=O)O)s1	nt	nt	nt	-2	nt	6
COc1ccc(-n2cc(CNCCCn3ccnc3)c(-c3cccc(F)c3)n2)cc1	1%	-11%	11µM*	-14	32µM*	-6
O=C(CNC(=S)NC(=O)c1ccc(Br)o1)c1ccccc1	13%	7%	13µM*	4	?	0
O=C(NNC1=C(C(=O)C(F)(F)F)CCC1)c1ccccc1O	11%	-3%	11µM*	-9	?	-13
CCOc1ccccc1NC(=S)NCc1ccccc1	-1%	nt	7.1µM*	-6	8.9µM*	4
NC(Cc1ccccc1)c1csc(Nc2ccc(C(=O)NCCCO)cn2)n1 (stereo unspecified)	nt	nt	nt	-66*	nt	-82*
COc1c(C)c2c(c(O)c1CC=C(C)CCC(=O)OCCN1CCOCC1)C(=O)OC2	nt	24%	5%	nt	-3%	nt
O=C1NC(=S)N/C1=C/c1cccc([N+](=O)[O-])c1	11%	5%	-7%	-7	9%	-11
CC(/C=C/c1ccc2c(c1)OCO2)=N/NC(=O)c1cccnc1	nt	15%	3.5µM*	-4	6.3µM*	5
Cc1nn(-c2ccccc2)c(N2CCCC2)c1/C=N/O	-2%	1%	19%	-1	5%	3
O=C(NCc1cccc(C(F)(F)F)c1)c1[nH]c(C(F)(F)F)nc1-c1ccccc1	nt	nt	nt	-3	nt	-28
CN(C)C(=S)Nc1ccc2ccccc2c1	3%	-3%	16µM*	0	?	1
COc1ccccc1CN1CC2(CCN(C(=O)c3cccc(F)c3)CC2)C1	nt	nt	7%	nt	-24%	nt
CC(C)(C)OC(=O)N1CCC(NC(=O)c2nc[nH]c2C(=O)N2CCc3ccccc3C2)CC1	nt	nt	nt	-6	nt	-10
CCCCN(C)S(=O)(=O)c1ccc(C(=O)Nc2nnc(-c3cccs3)o2)cc1	1%	-23%	0.32µM*	nt	0.89µM*	nt
CC(SCc1ccccc1)C(=O)N/N=C/c1ccc2c(c1)OCO2 (stereo unspecified)	5%	3%	?	-4	-7%	-2
Nc1nc(Cl)nc2c1ncn2[C@@H]1O[C@H](CO)[C@H](O)[C@H]1O	nt	2%	nt	nt	nt	nt
Cc1nn(-c2ccccn2)c2c1C(c1ccccc1Cl)C1=C(N2)c2ccccc2C1=O (stereo unspecified)	-10%	-10%	2.8µM*	-24	?	4
CCCCc1cc(=O)oc2cc(OC3CCCCC3=O)ccc12 (stereo unspecified)	-3%	nt	15%	22	-2%	nt
SMILES	MBNL1 CUG block	CBFb-RUNX1 inh	RORgamma inh	Six1-Eya2 inh	Gal4-VP16 FLuc	CtBP-E1A inh
COCC(C)n1c(C)cc(C(=O)COC(=O)c2c(NC(C)=O)sc(C)c2C)c1C (stereo unspecified)	-6%	3%	4.5µM*	4	-15%	1
CC(=O)Nc1ccc(C=NNc2nnc(NN=Cc3ccc(NC(C)=O)cc3)c3ccccc23)cc1	nt	nt	nt	-17	nt	-16
CC(=O)OCC(=O)C1(O)CCC2C3CCC4=CC(=O)C=CC4(C)C3C(O)CC21C (stereo unspecified)	2%	-1%	-5%	7	3%	8
O=C(Nc1ccccc1Cc1ccccc1)c1ccccc1NS(=O)(=O)c1ccc(Cl)s1	2%	2%	?	6	13µM*	0
Cc1ccc(S(=O)(=O)N2CCC(C(=O)OCC(=O)N3CCCC3=O)CC2)cc1C	nt	nt	nt	1	nt	5
O=C(CCN1C(=O)S/C(=C\c2ccccc2)C1=O)NCCCn1ccnc1	?	nt	21%	-1	4%	2
CC1=NN(c2ccccc2)C(=O)C1/C=C1\NC(=S)NC1=O (stereo unspecified)	?	0%	3%	-23	1%	-1
Cc1csc2ncnc(NNC(=O)c3ccc(Cl)cc3)c12	-3%	4%	1.8µM*	-5	4.5µM*	-12
Cc1cc(C)c2c(c1)/C(=N/NC(=S)Nc1ccc(F)cc1)CCC2	-2%	-5%	-22%	-9	16µM*	-4
COc1cc2c3nnc(-c4ccc(F)cc4)c-3cn(Cc3ccc(C)cc3)c2cc1OC	-13%	17%	5µM*	-3	4µM*	1
CCOC(=O)C1(C)CCCCN1C(=O)c1ccnc(Cl)c1 (stereo unspecified)	nt	nt	nt	-2	nt	1
C=C1C(=O)C=C2CN(C(=O)c3ccccc3)[C@@](Cc3ccc(OC)cc3)(C(=O)OC)[C@@H]12	nt	-3%	4µM*	nt	0.71µM*	nt
COc1cc(/C=C(\C#N)c2[nH]nc(N)c2C#N)cc(OC)c1O	?	-3%	-21%	?	-9%	-67*
CCN1C(=O)/C(=C2/C=Cc3cc(C)ccc3N2CC)N(C)C1=S	?	?	13µM*	-13	?	1
CCOCC	nt	6%	-5%	nt	-7%	nt
CCN1C(=O)[C@@H]2[C@@H](c3ccc(-c4cccc(Cl)c4)c(OC)c3)N3CCCC[C@@]3(C(=O)OC)[C@@H]2C1=O	nt	nt	nt	-9	nt	-7
O=C(CSCc1ccccc1)NNC(=S)Nc1cccc(Cl)c1Cl	1%	-3%	6.3µM*	-20	?	-11
Cc1cc(-c2n[nH]c(=S)n2-c2ccc(F)cc2)nn1C	-7%	0%	-22%	10	1%[10 µM]	0
Cc1ccc2sc(-c3ccc(NC(=O)CCN4C(=O)c5ccccc5C4=O)cc3)nc2c1	?	6%	1.1µM*	nt	?	nt
CN(C)c1nc(N/N=C/c2ccccc2O)nc(Nc2ccc(F)cc2)n1	5%	?	0.22µM*	-9	1.1µM*	-10
S=C(NCCc1ccccc1)Nc1ncccn1	nt	nt	nt	2	nt	-1
C/C(CC(=O)Nc1ccc([N+](=O)[O-])cc1)=N\NC(=O)c1ccccc1O	20%	nt	11µM*	0	16µM*	nt
CCC1(c2ccccc2)NC(=O)N(CC(=O)NCC2COc3ccccc3O2)C1=O (stereo unspecified)	nt	nt	nt	5	nt	4
COc1ccc(NC2=Nc3ccccc3N3C2=Nc2c(c(C)nn2-c2ccc(C)cc2)C3c2cccnc2)cc1 (stereo unspecified)	-17%	-1%	3%	2	-4%	-5
O=C(Nc1ccncc1)c1ccc2c(c1)C(=O)N(C1CCCCC1)C2=O	?	19%	?	141	11µM*	42
N#C/C(=N\Nc1ccc([N+](=O)[O-])cc1)C(N)=S	?	?	?	?	13µM*	-9
Cc1ccc(Nc2nnc(SCC(=O)Nc3ncc(S(=O)(=O)c4ccc([N+](=O)[O-])cc4)s3)s2)cc1	nt	12%	27%[10 µM]	4	-71%	5
